Source: PubChem BioAssay (EPA / NIEHS)
Activity calls are given as the source filed them. Rule for the calls: active = hit-call score of the fitted dose curve at least 0.9, where 1 is the maximum; inactive = score below 0.9.

Key:
[1] = ATG_CRE_CIS: Attagene CIS-FACTORIAL HepG2 Assay for human cAMP Responsive Element (CRE) binding protein 3 (AID 2282926); conditions: HepG2 CRE cis-reporter, Attagene multiplexed mRNA; actives raise or lower the signal
Summary of the method: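 Multiplexed transcription-unit reporters transfected into HepG2; 24 h dosing; RT-PCR/capillary electrophoresis fluorescence read-out; bidirectional fit vs DMSO.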

[2] = biological target: CCAAT/enhancer-binding protein beta (Homo sapiens) (UniProt P17676); assay: ATG_C_EBP_CIS: Attagene CIS-FACTORIAL HepG2 Assay for human CCAAT/Enhancer Binding Protein (C/EBP) beta (AID 2282927); conditions: HepG2 Attagene cis-factorial transcription factor reporter; actives raise or lower the signal
Summary of the method: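 Following a 24 h incubation with test chemical, transfected HepG2 cells yielded RNA whose reporter transcripts were quantified by RT-PCR and fluorescent capillary electrophoresis, with DMSO serving as baseline for bidirectional fitting.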

[3] = ATG_CMV_CIS: Attagene CIS-FACTORIAL HepG2 Assay for human CMV (Internal Marker) (AID 2282928); conditions: HepG2 CMV promoter reporter, transcription factor profiling; actives raise or lower the signal;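 note: endpoint acts as a background internal control marker rather than a target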
Summary of the method: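 CMV internal-marker background readout in transiently transfected HepG2 cells bearing cis-regulated reporter units. Reporter mRNA is measured 24 h after dosing by RT-PCR and capillary electrophoresis, with bidirectional fitting against DMSO.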

[4] = ATG_DR4_LXR_CIS: Attagene CIS-FACTORIAL HepG2 Assay for human Liver X Receptor (LXR), DR4 submotif (AID 2282929); conditions: HepG2 Attagene DR4 cis-reporter, mRNA transcription; actives raise or lower the signal
Summary of the method: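 Transiently transfected HepG2 liver cells; cis-regulated reporters; 24 h dosing. RT-PCR plus CE read-out of reporter mRNA. DMSO baseline, bidirectional curve fitting.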

[5] = biological target: Aryl hydrocarbon receptor (Homo sapiens) (UniProt P35869); assay: ATG_Ahr_CIS: Attagene CIS-FACTORIAL HepG2 Assay for human Aryl Hydrocarbon Receptor (Ahr) (AID 2282930); conditions: HepG2 AhR cis-factorial reporter transcription; actives raise or lower the signal
Summary of the method: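 Values derive from bidirectional fitting against DMSO negative control. Underlying signal: cis-element reporter mRNA in transiently transfected HepG2, harvested 24 h post-dose and measured by RT-PCR plus capillary electrophoresis.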

[6] = ATG_AP_1_CIS: Attagene CIS-FACTORIAL HepG2 Assay for human Activator Protein 1 (AP-1) (AID 2282931); conditions: HepG2 Attagene cis-factorial AP-1 reporter mRNA; actives raise or lower the signal
Summary of the method: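 We transfected HepG2 cells transiently with a set of cis-regulated reporter transcription units, dosed them for 24 h, and quantified reporter mRNA via RT-PCR and capillary electrophoresis, scoring gain or loss of signal relative to DMSO.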

[7] = ATG_AP_2_CIS: Attagene CIS-FACTORIAL HepG2 Assay for human Activator Protein 2 (AP-2) (AID 2282932); conditions: HepG2 AP-2 cis-reporter, Attagene transcription factor profiling; actives raise or lower the signal
Summary of the method: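 HepG2 cells were transiently transfected with multiple cis-promoter reporter transcription units and dosed for 24 h. Reporter mRNA was measured by RT-PCR with capillary electrophoresis fluorescence; bidirectional fits relative to DMSO baseline.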

[8] = ATG_BRE_CIS: Attagene CIS-FACTORIAL HepG2 Assay for human Bone Morphogenetic Protein (BMP) Response Element (BRE) (AID 2282933); conditions: HepG2 BMP response element reporter, Attagene transcription factor profiling; actives raise or lower the signal
Summary of the method: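 Read-out: reporter mRNA induction quantified by RT-PCR and capillary electrophoresis after 24 h chemical exposure of transfected HepG2 cells. Endogenous factor activity on the BMP response element; gain or loss fitted against DMSO baseline.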

[9] = biological target: Retinoic acid receptor alpha (Homo sapiens) (UniProt P10276); assay: ATG_DR5_RAR_CIS: Attagene CIS-FACTORIAL HepG2 Assay for human Retinoic Acid Receptor Alpha (RARE), DR5 submotif (AID 2282934); conditions: HepG2 Attagene cis-factorial RARE DR5 reporter, mRNA; actives raise or lower the signal
Summary of the method: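 Endpoint fitted in both directions relative to DMSO as negative control. It reflects DR5 cis-element reporter mRNA induction in transiently transfected HepG2 cells, measured 24 h after dosing through RT-PCR and fluorescent capillary electrophoresis.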

[10] = biological target: Transcription factor E2F1 (Homo sapiens) (UniProt Q01094); assay: ATG_E2F_CIS: Attagene CIS-FACTORIAL HepG2 Assay for human E2F Transcription Factor 1 (AID 2282935); conditions: HepG2 Attagene cis-reporter, E2F reporter RNA transcripts; actives raise or lower the signal
Summary of the method: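 HepG2 cells transiently transfected with multiplexed cis-element reporter units, dosed for 24 h. Reporter mRNA measured by RT-PCR, 6-FAM primer-extension labeling, HpaI digestion and capillary electrophoresis; bidirectional fit versus DMSO baseline.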

Measured: AC50

Chain of Retinoic acid receptor alpha (Homo sapiens) (P10276 whole entry, looked up): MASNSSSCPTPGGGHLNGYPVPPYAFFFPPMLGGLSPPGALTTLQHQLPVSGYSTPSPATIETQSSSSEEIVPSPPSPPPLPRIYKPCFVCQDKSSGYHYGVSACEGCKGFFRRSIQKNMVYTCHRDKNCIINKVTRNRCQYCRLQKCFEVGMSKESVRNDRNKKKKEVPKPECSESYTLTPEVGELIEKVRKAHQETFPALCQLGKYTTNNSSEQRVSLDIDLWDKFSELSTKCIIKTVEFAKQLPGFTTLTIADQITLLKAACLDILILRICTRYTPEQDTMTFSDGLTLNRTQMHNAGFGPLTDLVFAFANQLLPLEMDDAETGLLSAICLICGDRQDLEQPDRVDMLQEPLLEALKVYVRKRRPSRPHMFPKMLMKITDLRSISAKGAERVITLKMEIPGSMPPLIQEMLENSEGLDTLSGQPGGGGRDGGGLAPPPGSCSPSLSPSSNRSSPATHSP
Chain of CCAAT/enhancer-binding protein beta (Homo sapiens) (P17676 whole entry, looked up): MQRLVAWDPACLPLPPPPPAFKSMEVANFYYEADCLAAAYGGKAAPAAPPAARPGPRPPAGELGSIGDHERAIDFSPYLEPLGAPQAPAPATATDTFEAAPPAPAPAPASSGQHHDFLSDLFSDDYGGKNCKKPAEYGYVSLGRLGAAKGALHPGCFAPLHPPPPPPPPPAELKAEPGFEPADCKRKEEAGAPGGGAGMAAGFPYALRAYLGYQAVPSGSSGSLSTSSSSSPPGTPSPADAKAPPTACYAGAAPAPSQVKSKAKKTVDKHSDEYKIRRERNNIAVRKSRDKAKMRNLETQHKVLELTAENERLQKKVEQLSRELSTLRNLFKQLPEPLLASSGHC
Chain of Transcription factor E2F1 (Homo sapiens) (Q01094 whole entry, looked up): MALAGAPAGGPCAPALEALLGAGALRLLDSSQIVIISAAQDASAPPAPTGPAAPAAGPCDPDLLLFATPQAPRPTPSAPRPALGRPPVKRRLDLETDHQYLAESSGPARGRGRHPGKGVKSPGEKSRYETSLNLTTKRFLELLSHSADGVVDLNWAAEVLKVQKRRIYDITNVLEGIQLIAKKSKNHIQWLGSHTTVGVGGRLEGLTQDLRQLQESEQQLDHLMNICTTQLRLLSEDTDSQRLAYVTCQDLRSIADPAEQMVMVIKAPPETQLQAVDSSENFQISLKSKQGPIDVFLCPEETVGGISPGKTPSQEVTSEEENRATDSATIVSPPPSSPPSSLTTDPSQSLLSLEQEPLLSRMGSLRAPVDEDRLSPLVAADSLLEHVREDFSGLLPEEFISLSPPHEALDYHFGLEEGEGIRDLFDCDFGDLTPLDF
Chain of Aryl hydrocarbon receptor (Homo sapiens) (P35869 whole entry, looked up): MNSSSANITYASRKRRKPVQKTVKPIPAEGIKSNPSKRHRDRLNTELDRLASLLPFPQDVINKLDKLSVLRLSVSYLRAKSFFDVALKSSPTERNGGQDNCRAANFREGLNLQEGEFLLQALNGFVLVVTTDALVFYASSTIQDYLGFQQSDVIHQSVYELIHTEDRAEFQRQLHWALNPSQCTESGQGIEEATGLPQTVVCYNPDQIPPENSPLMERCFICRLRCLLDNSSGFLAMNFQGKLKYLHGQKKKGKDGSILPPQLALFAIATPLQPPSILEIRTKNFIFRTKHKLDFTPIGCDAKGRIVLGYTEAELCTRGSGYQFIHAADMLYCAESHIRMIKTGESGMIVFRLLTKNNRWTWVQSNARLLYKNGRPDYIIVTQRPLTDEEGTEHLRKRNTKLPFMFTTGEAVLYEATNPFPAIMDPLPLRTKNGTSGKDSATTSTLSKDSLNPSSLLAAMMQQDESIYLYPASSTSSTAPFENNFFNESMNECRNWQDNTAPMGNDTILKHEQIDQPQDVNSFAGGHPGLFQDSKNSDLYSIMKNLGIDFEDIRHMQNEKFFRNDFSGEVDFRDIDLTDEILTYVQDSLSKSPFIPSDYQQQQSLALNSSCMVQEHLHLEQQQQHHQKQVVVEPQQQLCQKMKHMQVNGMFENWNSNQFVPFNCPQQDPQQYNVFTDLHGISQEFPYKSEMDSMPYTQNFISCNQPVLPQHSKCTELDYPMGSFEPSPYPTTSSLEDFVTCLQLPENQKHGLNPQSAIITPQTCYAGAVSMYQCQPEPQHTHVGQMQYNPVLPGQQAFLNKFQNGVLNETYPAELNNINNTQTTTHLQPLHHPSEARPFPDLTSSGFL

COc1cc2c(cc1OC)[C@@]13CCN4CC5=CCO[C@H]6CC(=O)N2[C@H]1[C@H]6[C@H]5C[C@H]43
inactive: [1] | [2] | [3] | [4] | [5] | [6] | [7] | [8] | [9] | [10]

Cc1ccccc1C(=O)Nc1cccc(OC(C)C)c1
inactive: [1] | [2] | [5] | [6] | [7] | [8] | [10]
active: [3] 61.9 µM | [4] 158 µM

COc1cc(OC)nc(NC(=O)NS(=O)(=O)c2ncccc2C(=O)N(C)C)n1
inactive: [1] | [2] | [3] | [4] | [5] | [6] | [7] | [8] | [10]

[O-][Cl+2]([O-])O
inactive: [1] | [2] | [3] | [4] | [5] | [6] | [7] | [9] | [10]

Cl/C=C\C[N+]12CN3CN(CN(C3)C1)C2
active: [3] 170 µM | [4] 41.7 µM | [6] 181 µM | [8] 19.8 µM
inactive: [1] | [2] | [5] | [7] | [10]

CCOP(=S)(OCC)SCCS(=O)(=O)CC
inactive: [1] | [2] | [3] | [4] | [5] | [6] | [7] | [9] | [10]

ClC(Cl)=C(Cl)C(Cl)=C(Cl)Cl
inactive: [2] | [3] | [6] | [8] | [9] | [10]
active: [1] 180 µM | [4] 100 µM | [5] 71.4 µM | [7] 165 µM

CCNc1nc(NC(C)(C)C)nc(SC)n1
active: [3] 65.6 µM | [6] 152 µM
inactive: [1] | [2] | [4] | [5] | [7] | [8] | [9] | [10]

Cc1cc(Cl)ccc1O[C@H](C)C(=O)O
inactive: [1] | [2] | [3] | [4] | [5] | [6] | [7] | [8] | [9] | [10]

CCOP(=O)(CN(CCO)CCO)OCC
inactive: [1] | [2] | [3] | [4] | [5] | [6] | [7] | [8] | [9] | [10]

CCCCOCCOC(C)=O
inactive: [1] | [2] | [3] | [4] | [5] | [6] | [7] | [8] | [10]

Fc1ccc(C2(Cn3cncn3)OC2c2ccccc2Cl)cc1 (stereo not drawn)
active: [5] 13.3 µM | [8] 69.9 µM
inactive: [1] | [2] | [3] | [4] | [6] | [7] | [9] | [10]

CNC
inactive: [1] | [2] | [3] | [4] | [5] | [6] | [7] | [10]

CCC[CH2][Sn]([Cl])([Cl])[Cl]
inactive: [1] | [2] | [3] | [4] | [5] | [6] | [8] | [10]

Cc1cc(=O)[nH]o1
inactive: [1] | [2] | [3] | [4] | [5] | [6] | [7] | [10]

C=CC(=O)N(C)C
inactive: [1] | [2] | [3] | [4] | [5] | [6] | [7] | [10]

CC(=[OH+])/C=C(/C)[O-].CC(=[OH+])/C=C(/C)[O-].CC(=[OH+])/C=C(/C)[O-].[Fe]
inactive: [1] | [2] | [3] | [4] | [5] | [6] | [7] | [10]

ClCc1ccccn1
active: [1] 67.5 µM | [5] 76 µM
inactive: [2] | [3] | [4] | [6] | [7] | [10]

Nc1cccc2ccccc12
active: [4] 154 µM | [5] 5.16 µM
inactive: [1] | [2] | [3] | [6] | [7] | [10]

CCOC(=O)CP(=O)(OCC)OCC
inactive: [1] | [2] | [3] | [4] | [5] | [6] | [8] | [10]

O=C(Cc1ccccc1)c1ccccc1
inactive: [1] | [2] | [3] | [4] | [5] | [6] | [8] | [9] | [10]

Cl/C=C/Cl
inactive: [1] | [2] | [3] | [4] | [5] | [6] | [8] | [9] | [10]

O=S(=O)(c1ccc(Cl)cc1)c1ccc(Cl)cc1
active: [3] 16.5 µM | [6] 35.8 µM
inactive: [1] | [2] | [4] | [5] | [7] | [10]

N#CCc1ccc(Cl)cc1
inactive: [1] | [2] | [3] | [4] | [5] | [6] | [7] | [9] | [10]

CC(=O)C(Cl)C(=O)N(C)C (stereo not drawn)
inactive: [1] | [2] | [3] | [4] | [5] | [6] | [7] | [10]

CC(C)(c1ccc(OCC2CO2)cc1)c1ccc(OCC2CO2)cc1 (stereo not drawn)
inactive: [5] | [7] | [9] | [10]
active: [1] 36 µM | [2] 51.6 µM | [3] 49.2 µM | [4] 25.9 µM | [6] 53.9 µM

CCc1ccccc1N
active: [5] 67.2 µM
inactive: [1] | [2] | [3] | [4] | [6] | [9] | [10]
